Screening results: PubChem, National Center for Advancing Translational Sciences (NCATS)
Compounds with a hit are over-represented: about 12% of the library has one in this group of screens.
BAZ2B block = qHTS Assay for Inhibitors of BAZ2B; Bromodomain adjacent to zinc finger domain protein 2B (Homo sapiens), Q9UIF8; AlphaScreen BAZ2B-H3K14Ac peptide displacement; Potency, µM (top dose mostly 114 µM), for inactives: top-dose activity change, negative = inhibition, usual class: inhibitors; hit rate 4.4% among 360,000; AID 504333, 2011; further: on the % scale 0 is the no-effect control and ±100 the full control effect; nearly all actives have a fitted effect of over 60% in size
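AlphaScreen displacement of biotin-H3(5-23)K14Ac peptide (50 nM final) from BAZ2B (50 nM final) in PBS pH 7.4, 0.01% Tween-20; complex preformed 30 min RT, then compounds (top 110 uM) 30 min RT, beads 20 min dark.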
L3MBTL1 inh = qHTS Assay for the Inhibitors of L3MBTL1; Potency, µM (doses to about 57.1 µM), inactives show top-dose activity, negative = inhibition, hits mostly inhibitors; Lethal(3)malignant brain tumor-like protein 1 (Homo sapiens), Q9Y468; hit rate 0.66% among 230,000; AlphaScreen L3MBTL1–H3K9me1 peptide binding; further: on the % scale 0 is the no-effect control and ±100 the full control effect; nearly all actives have a fitted effect of over 60% in size
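L3MBTL1 (50 nM) pre-complexed 30 min with biotinylated H3(1-15)K9me1 peptide (75 nM), then compounds added for 30 min at room temperature; AlphaScreen streptavidin donor/nickel chelate acceptor beads (10 ug/mL final) read after 30 min dark incubation.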
G9a inh = qHTS Assay for Inhibitors of Histone Lysine Methyltransferase G9a | Histone-lysine N-methyltransferase EHMT2 (Homo sapiens), Q96KQ7 | G9a H3K9 monomethylation, AlphaScreen, 2 h | Potency, µM (series often up to 102 µM), inactives show at the top dose activity, negative = inhibition, hits mostly inhibitors | hit rate 8.8% among 350,000 | AID 504332, 2011; further: on the % scale 0 is the no-effect control and ±100 the full control effect; nearly all actives have a fitted effect of over 75% in size
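Enzyme 20 nM + cpd, 15 min RT; add b-H3K9 pep 500 nM / SAM 20 uM; 2 h RT; anti-H3K9me1 Ab 0.5 ug/mL + SA donor / anti-rabbit acceptor beads 20 ug/mL each, 10 min; AlphaScreen read.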
HP1b chromo inh = HTS for Inhibitors of HP1-beta Chromodomain Interactions with Methylated Histone Tails; Chromobox protein homolog 1 (Homo sapiens), P83916; AlphaScreen HP1-beta / biotin-H3K9me3 peptide binding; Potency, µM (titrated, usually from 114 µM), for inactives: top-dose activity change, negative = inhibition, actives largely listed as inhibitors; hit rate 0.56% among 390,000; AID 540317, 2011; further: nearly all actives have a fitted effect of over 70% in size
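AlphaScreen: HP1-beta (50 nM) preformed 30 min with biotin-H3(1-18)K9me3 peptide (50 nM) in PBS pH 7.4, 0.01% Tween-20. Compound added for 30 min at RT, then streptavidin donor/nickel chelate acceptor beads (10 ug/mL) for 30 min.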
JMJD2A Tudor inh = qHTS Assay for Inhibitors of JMJD2A-Tudor Domain; Lysine-specific demethylase 4A (Homo sapiens), O75164; hit rate 4.4% among 390,000; Potency, µM (highest dose often 114 µM), for inactives: at the top dose activity change, negative = inhibition, most hits filed as inhibitors; AlphaScreen JMJD2A-Tudor / H3K4me3 peptide binding; further: on the % scale 0 is the no-effect control and ±100 the full control effect; nearly all actives have a fitted effect of over 50% in size
Sfp inh = qHTS Assay for Inhibitors of Bacillus subtilis Sfp phosphopantetheinyl transferase (PPTase). AID 1490, 2009. Potency, µM, without a hit: largest response in the series, negative = inhibition, most hits filed as inhibitors. hit rate 3.5% among 310,000. Biochemical Sfp PPTase activity, qHTS;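 further: the enzyme is Sfp with the accession as filed and its product quenches rhodamine fluorescence; 0% = enzyme reaction without inhibitor and -100% = no enzyme wells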
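After 15 min at room temperature with compound, 15 nM Sfp received 5 uM rhodamine-CoA plus 12.5 uM BHQ-2-ybbR (50 mM Hepes pH 7.6, 10 mM MgCl2). Rate came from the fluorescence difference over 30 min, ex 525/em 598 nm.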
An asterisk follows results filed as active; ? = inconclusive; · = no result shown; [ ] = dose if it differs, or a comment. The call rests on the fitted dose curve; in most records, active means well fitted curve in the direction sought with a large enough effect; inconclusive means small, poorly fitted or top-dose-only effect, or another doubt; inactive means no such curve, though single readings can be large; an effect the other way counts as inactive or inconclusive. Potency means the concentration at half of the fitted maximal effect.

SMILES | BAZ2B block | L3MBTL1 inh | G9a inh | HP1b chromo inh | JMJD2A Tudor inh | Sfp inh
CC1(C)CC(=O)c2cc(-c3nc(-c4ccccc4)cs3)c(=O)[nH]c2C1 | 3.3% | · | -49.1%[59 µM] | 7.6% | -13.7% | ·
COc1ccccc1NC(=O)Cn1cc(C(=O)c2ccncc2)c(=O)c2cc(C)ccc21 | -4.7% | · | -0.4%[59 µM] | 6.5%[57 µM] | -13.1% | ·
O=C(O)CCCCCNc1ccc2nsnc2c1[N+](=O)[O-] | 13.3% | 33.9% | 60.6%[59 µM] | 26.0% | -11.6% | 89.1µM*
N#Cc1nc(COc2ccccc2)oc1N1CCCCC1 | ? | -24.1% | ? | ? | ? | -7.6%
O=C(CN1C(=O)NC2(CCCCC2)C1=O)Nc1cc(C(F)(F)F)ccc1N1CCOCC1 | 2.8% | 10.7% | 50.1µM* | 47.0% | -2.8% | ·
COc1ccc(CN2CCC(N(CCc3ccccc3)Cc3ccccc3)CC2)c(OC)c1 | 39.8µM* | · | ? | ? | 3.16µM* | 39.8µM*
COc1cccc2cc3c(=O)n(-c4ccccc4)nc-3oc12 | ? | · | ? | -8.7% | 44.7µM* | 1.1%
O=C(CSc1ncccn1)N/N=C/c1cccc([N+](=O)[O-])c1 | 1.1% | -0.7% | 2.8%[59 µM] | 27.5% | 0.7% | 14.0%
COc1ccc(O[C@H]2C=C[C@@H](c3ccccc3)O[C@H]2COC(=O)CC/C(C)=N\OC[C@@H](O)[C@H]2O[C@H]3OC(C)(C)O[C@H]3[C@@H]2O)cc1 | · | · | · | · | · | 15.7%
Cc1ccc(-n2c(-c3ccccc3)cc(=O)nc2C)cc1 | -4.5% | 6.3% | 35.5%[12.7 µM] | 23.4% | -19.9% | 6.6%
Cc1cccc(-c2nc(SCC(=O)NCC3CCCO3)c3c(=O)n(C)c(=O)n(C)c3n2)c1 (configuration not stated) | 9.6% | · | 6.2%[59 µM] | 56.6%[57 µM] | -2.3% | ·
CCN(CC)c1ccc(C(=C2C=CC(=[N+](CC)CC)C=C2)c2ccc(N(CC)CC)cc2)cc1 | · | · | · | 2.82µM* | 1.26µM* | ·
ON=C1c2cc(OCCN3CCCCC3)ccc2-c2ccc(OCCN3CCCCC3)cc21 | ? | -1.1% | · | -4.3% | ? | -9.1%
CCc1c(C)[nH]n(-c2nc(-c3ccccc3)cs2)c1=O | -3.5% | · | 50.1µM* | -0.1% | -18.0%[11.4 µM] | 4.8%
CCc1nn2c(=O)cc(COC(=O)c3ccc(NC(=O)c4cccs4)cc3)nc2s1 | -3.7% | · | 8.9%[12.7 µM] | 30.5% | 5.6% | ·
COc1ccc(NC(=O)CC2SC(=NCC3CCCO3)NC2=O)cc1 (configuration not stated) | -4.7% | -2.7% | -7.8%[59 µM] | 10.8% | -18.6% | 7.2%
Cc1ccc2nc(N3C(=O)C(O)=C(C(=O)c4ccc(C)o4)C3c3ccco3)sc2c1 (configuration not stated) | 50.1µM* | ? | ? | -11.8% | 50.1µM* | ·
Cc1cccc(NC(=O)CSCC(=O)Nc2ccccc2N2CCCC2)c1 | 35.5µM* | · | ? | -5.4% | ? | 9.0%
CCCCNC(=O)Nc1ccccc1C(=O)NCCC | -2.9% | ? | 17.1%[59 µM] | 25.3% | -9.2% | 7.1%
CCc1nccn1S(=O)(=O)c1ccc(C)c(C)c1 | 8.0% | 3.4% | 44.7µM* | 27.7% | -13.6% | 13.2%
O=C(c1cc2nc(-c3ccco3)cc(C(F)(F)F)n2n1)N1CCN(c2ccccn2)CC1 | 4.8% | -3.5% | ? | 31.2% | -3.4% | -13.8%
CN(C)c1cccc2c(/C=N/O)ccc(N(C)C)c12 | -14.9% | -4.9% | ? | -11.1% | -17.4% | 19.6%
O=C(O)c1ccc(/C=N/n2c(C3CCCCC3)n[nH]c2=S)cc1 | -14.0% | · | 10µM* | 20.0% | 3.55µM* | 16.4%
COc1cc(/C=C2\SC(=O)N(Cc3ccc(Cl)cc3)C2=O)cc([N+](=O)[O-])c1O | 15.8µM* | ? | -116.3%[59 µM] | 12.6µM* | 8.91µM* | -19.2%
CCCCNCCCOc1cccc(Cl)c1 | 6.2% | 9.2% | 23.9%[12.7 µM] | 18.1% | -5.8% | 9.5%
SMILES | BAZ2B block | L3MBTL1 inh | G9a inh | HP1b chromo inh | JMJD2A Tudor inh | Sfp inh
COc1ccc(CCN(C)C(=O)Cc2ccc(-c3ccccc3)cc2)cc1OC | -17.1% | · | -1.7%[59 µM] | -8.6% | -24.5% | ?
O=C(CSc1nccn1Cc1ccccc1)Nc1ccc2c(c1)OCCO2 | ? | · | -6.6%[59 µM] | -2.0%[57 µM] | -32.9% | ·
CCC(=O)Oc1ccc(C2Nc3ccccc3-c3nnc(SC)nc3O2)cc1 (configuration not stated) | -9.5% | · | -49.8%[59 µM] | 21.5% | -11.0% | ·
COc1ccc(-c2nc(-c3ccccc3)oc2Nc2ccccc2C)cc1 | · | · | · | · | · | -18.1%
CCN(CC)CCCCn1c(-c2ccccc2)nc2c(NCCOC)nc(C)nc21 | · | · | · | · | · | 21.1%
Cc1ccc(C(=O)NNC(=O)CSc2nnc3c(n2)[nH]c2ccc(F)cc23)cc1 | ? | 2.7% | · | -41.4% | 20µM* | ?
C#CCOCCOCCOCCNc1nc(N2CCN(C(=O)[C@H](CCCN=C(N)N)n3cc(C(N)[C@@H](C)CC)nn3)CC2)nc(N2CCN(C(=O)[C@H](CCC(=O)O)n3cc([C@@H](N)CC(N)=O)nn3)CC2)n1 (some centres not stated) | · | -6.0% | · | 13.9% | 50.1µM* | ·
CN(C)c1ccc(/C=C/c2ccc3ccccc3n2)cc1 | 50.1µM* | 39.5% | 44.7µM* | 5.2% | ? | ?
C=C(C)C(=O)Nc1cccc(C2=NOC3(C2)C[C@@H](C(N)=O)N(C(=O)c2ccc(OC)cc2)C3)c1 (some centres not stated) | 1.78µM* | · | ? | 3.16µM* | 2.82µM* | 13.0%
COc1ccc2cnnc(SCC(=O)Nc3ccccc3)c2c1OC | 6.9% | 6.6% | 3.4%[59 µM] | 30.5% | -10.8% | -0.7%
C=CCn1cccc(C(=O)Nc2cc(OC)c(OC)c(OC)c2)c1=O | -9.7% | -4.0% | -5.2% | -11.3% | 31.6µM* | 14.8%
CCC(C(=O)N1CCN(c2cc(Cl)ccc2C)CC1)n1nc(C)n2c(cc3occc32)c1=O (configuration not stated) | -6.0% | · | 3.7%[59 µM] | 22.4% | -13.8% | ·
Cc1cccc(Cn2c(SCCN3CCOCC3)nc3c2c(=O)n(C)c(=O)n3C)c1 | 4.9% | -4.2% | 44.7µM* | 2.6% | -20.4% | 12.3%
CCCn1nc(C(=O)Nc2nc(-c3ccccn3)cs2)c2ccccc2c1=O | ? | ? | 44.1%[12.7 µM] | 29.5% | 56.2µM* | ·
C#CCOCCOCCOCCNc1nc(N2CCN(C(=O)[C@H]([C@@H](C)CC)n3cc([C@@H](N)CO)nn3)CC2)nc(N2CCN(C(=O)[C@H]([C@@H](C)CC)n3cc([C@@H](N)CO)nn3)CC2)n1 | 22.4µM* | · | -4.3%[12.7 µM] | · | · | -16.0%
COc1ccc(NC(=O)CC(NCCc2ccccc2)C(=O)O)c(OC)c1 (configuration not stated) | -29.8% | 0.9% | 28.2µM* | -4.6% | 4.47µM* | -16.7%
